From PubChem BioAssay AID2685 (National Center for Advancing Translational Sciences (NCATS), 2010)
Out of some 320,000 compounds screened, about 2,100 (0.66%) were called active. Roughly 53% stayed inconclusive and do not appear here. The sample holds actives, similar compounds and a random draw of the others, so the mix is not that of the screen. Calls come from the whole dose curve; as a rule, active = well fitted inhibition curve with a large enough effect in the signal ratio, with a control signal flat (not every such curve was filed as active); inconclusive = small, poorly fitted or top-dose-only effect, or effect the other way, or a change in a side signal; inactive = flat fitted curve, though single readings scatter; the % refers to the signal ratio.

Experiment: qHTS Assay for Lipid Storage Modulators in Drosophila S3 Cells;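 for cell number change: cells counted by Cell Tracker Red CMTPX staining in the red channel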; for lipid storage change, negative = inhibition: % is set by controls: 0 for no effect and ±100 for the full control effect
Conditions: BODIPY lipid droplet fluorescence, 18-24 h, cells fed with added oleic acid; cell number change: measured here: cell count max response; series mostly up to 46.1 µM; lipid storage change, negative = inhibition: at the top concentration
Method in brief: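 Drosophila S3 cells got compounds at several concentrations plus oleic acid (400 uM solution). Laser-scanning cytometry with 488 nm excitation read lipid droplets at 500-530 nm and cells at 575-640 nm. Percent activity was relative to 20 uM Triacsin C.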
Potency is the fitted concentration of half-maximal effect.

| SMILES | lipid storage change, negative = inhibition | cell number change [%] | Potency | outcome |
| --- | --- | --- | --- | --- |
| O=[N+]([O-])c1ccc(NC(=S)N2CCOCC2)cc1 | – | -10.6 | – | inactive |
| CCCSc1nnc(NC(=O)CSc2nc3[nH]c(=O)cc(O)c3s2)s1 | -8.42% (inactive) | -1.41 | – | – |
| Cc1noc(C)c1C(=O)OCC(=O)Nc1cccc(S(=O)(=O)N(C)C)c1 | 3.18% (inactive) | -1.55 | – | – |
| Cc1cc(NC(=O)CN2C(=O)NC3(CCC(C)CC3)C2=O)no1 (stereo not given) | 2.19% (inactive) | 5.62 | – | – |
| CCCNS(=O)(=O)c1cccc(C(=O)OCc2cc(=O)oc3cc(OC)ccc23)c1 | – | 20.2 | 0.326 µM (active) | – |
| CC[C@@H](C)[C@@H](C(=O)N1CCN(C(=O)OC(C)(C)C)CC1)n1cc(CCCN=C(NC(=O)OC(C)(C)C)NC(=O)OC(C)(C)C)nn1 | -15.3% (inactive) | -5.51 | – | – |
| Cc1cccc(C)c1NC(=S)N(Cc1ccco1)C1CCN(C(C)C)CC1 | 4.29% (inactive) | 1.59 | – | – |
| Cc1nnc(SCC(=O)N(C)c2c(N)n(Cc3ccccc3)c(=O)[nH]c2=O)n1Cc1ccccc1 | -5.33% (inactive) | 4.04 | – | – |
| COc1ccc(CNC(=O)CN2C(=O)NC(C)(c3cccc4ccccc34)C2=O)cc1OC (stereo not given) | – | -4.84 | 18.4 µM (active) | – |
| CCOC(=O)N1CCN(C(=O)CCSc2ccc(Cl)cc2)CC1 | 1.95% (inactive) | -8.05 | – | – |
| Cc1ccc(-n2c(O)c(/C=N/n3cnnc3)c3ccccc3c2=O)cc1 | 5.77% (inactive) | 9.27 | – | – |
| O=C(COc1nsnc1N1CCOCC1)N1CCOCC1 | -15% (inactive) | -23.3 | – | – |
| CCn1nc(NS(=O)(=O)c2ccccc2)c2cc3cccc(C)c3nc21 | 12.4% (inactive) | -3.04 | – | – |
| CCN(CC)CCCN1C(=O)C(O)=C(C(=O)c2sc(C)nc2C)C1c1ccc(C)o1 (stereo not given) | 0.201% (inactive) | 0.178 | – | – |
| CCOC(=O)C1=C(COC(=O)c2cc(OC)c(OC)c(OC)c2)NC(=O)NC1C (stereo not given) | 4.7% (inactive) | -11.6 | – | – |
| Cn1c(=O)c(Nc2ccc(O)cc2)c2c3c(cccc31)C(=O)c1ccccc1-2 | 2.84% (inactive) | 4.29 | – | – |
| CCCC(=O)Nc1ccc(C(=O)N/N=C/c2ccc([N+](=O)[O-])o2)cc1 | – | -15.2 | 14.6 µM (active) | – |
| CC(=O)N1CCc2cc(Br)cc(S(=O)(=O)N3CCCCCC3)c21 | 1.88% (inactive) | -5.11 | – | – |
| O=[N+]([O-])c1ccc(/C=N/N=C/c2ccc([N+](=O)[O-])o2)o1 | 13.8% (inactive) | 21.7 | – | – |
| CC(C)CNC(=O)c1cccc2c1-c1ccccc1C2=O | 14.4% (inactive) | 24.1 | – | – |
| CCN(CC)S(=O)(=O)c1ccc(N2CCOCC2)c(NS(=O)(=O)c2ccc(OC)cc2)c1 | – | -20.4 | 20.6 µM (active) | – |
| N/C(CCN1CCOCC1)=N/O | -0.675% (inactive) | -8.53 | – | – |
| Cc1ccc(/C=N/N(C)C2=NS(=O)(=O)c3ccccc32)cc1 | -1.35% (inactive) | 17.1 | – | – |

| SMILES | lipid storage change, negative = inhibition | cell number change [%] | Potency | outcome |
| --- | --- | --- | --- | --- |
| CCOC(=O)C(C)(C)NS(=O)(=O)c1ccc(Cl)c([N+](=O)[O-])c1 | – | -25 | 20.6 µM (active) | – |
| CSc1ccccc1OCc1cc(C(=O)N(C)Cc2cc(C)[nH]n2)no1 | -12.2% (inactive) | -1.8 | – | – |
| CCC(C)[C@H](NC(=O)NCc1ccc(Cl)cc1)C(=O)O (stereo not given in full) | 0.0506% (inactive) | 4.5 | – | – |
| COc1ccc2c(c1)C(=O)CC(c1ccc3c(c1)OCCO3)O2 (stereo not given) | – | 2.81 | – | inactive |
| Cc1ccc(-c2c(C(=O)N/N=C/c3ccc(C)o3)nnn2-c2nonc2N)cc1 | – | -11.5 | 2.06 µM (active) | – |
| CN1CCN(C2=NC(=O)/C(=C/c3ccccc3OS(=O)(=O)c3ccccc3)S2)CC1 | -11.1% (inactive) | 6.94 | – | – |
| COc1cc(/C=N/n2c(-c3cc(C)[nH]n3)n[nH]c2=S)ccc1O | -10.3% (inactive) | 4.27 | – | – |
| COc1ccc(N=C2S/C(=C\c3ccco3)C(=O)N2CC(C)C)cc1 | – | -0.418 | – | inactive |
| CC(C)c1ccc(/C=N/NC(=O)CC(=O)NC2CCCCC2)cc1 | 20.4% (inactive) | 0.119 | – | – |
| COc1ccc(S(=O)(=O)N(C(=O)c2ccncc2)c2ccc(OC(=O)c3ccncc3)cc2)cc1 | 2.27% (inactive) | -3.33 | – | – |
| CCOCCCNc1c2c(nc3cc(-c4ccc(F)cc4)nn13)CCC2 | 1.43% (inactive) | 9.58 | – | – |
| CC1(C)CC(=O)c2cc(NC(=O)c3ccccc3)c(=O)oc2C1 | 3.26% (inactive) | 6.08 | – | – |
| O=[N+]([O-])c1ccc(N2CCOCC2)cc1NCCCO | 6.02% (inactive) | 7.85 | – | – |
| COc1ccc(COC(=O)C2CC(=O)N(Cc3ccc(C)cc3)C2)cc1 (stereo not given) | – | -16.1 | – | inactive [at 0.369 µM] |
| Cc1ccc(S(=O)(=O)N2CCc3c2cc([N+](=O)[O-])cc3[N+](=O)[O-])cc1 | – | 25.6 | – | inactive |
| O=C(NCCCN1CCCCC1)C1CCCN(c2ncnc3c2nc2n3CCCCC2)C1 (stereo not given) | – | -4.96 | 29.1 µM (active) | – |
| N#CC(c1ccc(F)cc1)c1ccc(C(=O)c2ccccc2)cc1 (stereo not given) | -0.44% (inactive) | -0.0722 | – | – |
| COC(=O)/C=C1\NCCNC1=O | -11.5% (inactive) | 9.92 | – | – |
| C/C(=N\Nc1cc(N2CCOCC2)nc(C)n1)c1ccc(F)cc1 | – | -23.7 | – | inactive |
| OCCN(Cc1ccccc1)Cc1ccccc1F | -8.72% (inactive) | -24.2 | – | – |
| CCSc1nc(-c2ccccc2)nc(C(Cl)Cl)n1 | – | -6.95 | 5.17 µM (active) | – |
| Cc1nc2nc(SCc3ccccc3)[nH]n2c(=O)c1CCC(C)C | -19.4% (inactive) | 19.7 | – | – |
